Test results reported in PubChem BioAssay (NCI).
The panel holds about 79,000 compounds, 15% with a hit somewhere; the sample as a whole holds those more often. A number with no mark means an inactive call. Cut-off read from the data, not from the text of the source: active = growth inhibition above about 70%; inactive = the rest.

Assay: NCI Yeast Anticancer Drug Screen. Data for the sgs1 mgt1 strain (AID 161);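 note: 0% = growth of cultures given vehicle only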
Conditions: S. cerevisiae sgs1 mgt1 strain, at 50.0 µM, hits give high values
Method in brief: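 Test agents were incubated with a DNA-repair-mutant yeast strain. Growth was then read and compared against vehicle-treated controls.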

| SMILES | growth inhibition [%] |
| --- | --- |
| CC(C)C1CCC2(CC1)CCN(CCCN(C)C)CC2 | 9.15 |
| CC1=CC(=O)OC(=O)/C1=C/c1ccc(N(C)C)cc1 | -7.65 |
| CCN(CC)c1ccc2cc(-c3nc4ccccc4[nH]3)c(=O)oc2c1 | 12.5 |
| C1=C(c2ccccc2)NC2=N[C@H]3CCCC[C@@H]3N2C1c1ccccc1 (stereo not given in full) | 22.8 |
| Cc1cc2c(c(C)c1O)C(C)(C)CN2C(=O)C(C)(C)C | 2.55 |
| COC(=O)CCCC(NC(=O)c1ccc([N+](=O)[O-])cc1)C(=O)OC (stereo not given) | 13.9 |
| Cc1[nH]c2ccc([N+](=O)[O-])cc2c1C | 32.1 |
| Nc1cn(Cc2ccccc2)c(=O)n(Cc2ccccc2)c1=O | -9.5 |
| CN1CCC(OC(=O)C(O)C2CCCCC2)CC1 (stereo not given) | 13.8 |
| CC(C=O)C1CCCCC1 (stereo not given) | 0.6 |
| Cc1ccc(NC(=O)Nc2cccc(Cl)c2C)cc1C | 12.8 |
| C/C(=C/c1c(C)[nH]c(=O)[nH]c1=O)C(=O)O | -3.75 |
| CCN(CC)Cc1cc(Nc2nc(/C=C/c3ccccc3)nc3ccccc23)ccc1O | -3.25 |
| O=[N+]([O-])c1ccc(OCCO)c([N+](=O)[O-])c1 | -22.4 |
| O=C(O)c1ccccc1/C=N\NC1=NCCCCN1 | -31.4 |
| COc1ccc(-c2onc(-c3ccc([N+](=O)[O-])cc3)c2C2=NCCCN2)cc1 | -10.3 |
| COCn1c2ccc(OC(C)=O)cc2c2c(=O)oc(N(C)C)nc21 | -29.4 |
| O=C(CCl)OCC(CCl)OC(=O)CCl (stereo not given) | 37.1 |
| CC(C)Cn1cnc2c(Cl)nc3ccccc3c21 | 23.4 |
| CCOC(=O)c1nc(SC)sc1NC(=O)c1ccc(OC)cc1 | 13.1 |

| SMILES | growth inhibition [%] |
| --- | --- |
| CC1(C)C=Cc2c(ccc(C(=O)Cc3ccccc3)c2O)O1 | 26.4 |
| C=CCN1C(C)(C)NC(=S)C1(C)C | -1.7 |
| CCOC(=O)COc1cc2c(cc1C(C)c1cc(OC)c(OC)c(OC)c1)OCO2 (stereo not given) | 10.3 |
| CCN(CC)c1ncnc2n[nH]nc12 | -18 |
| C/C(=C(/C)c1cc[n+](C)cc1)c1cc[n+](C)cc1 | 67 |
| O=C(O)c1ccc(Cl)cc1[N+](=O)[O-] | 21.6 |
| CCOc1ccc(CCC(=O)O)cc1 | -1.65 |
| CCOc1ccc(C(=O)C=O)cc1 | 11.4 |
| CC1(C)C(N)C(C)(C)C1N (stereo not given) | -0.3 |
| CCOC(=O)c1c(OC)c(-c2ccccc2)c(=O)n2c3ccccc3n(C)c12 | -0.2 |
| CC1=C(O[Si](C(C)C)(C(C)C)C(C)C)C2CC1(OS(=O)(=O)C(F)(F)F)[C@H]1C(=O)N(c3ccccc3)C(=O)[C@@H]21 (stereo not given in full) | 0.3 |
| O=S1(=O)C(c2ccccc2)C(N2CCCCC2)C1C1CC2c3ccccc3C1c1ccccc12 (stereo not given) | 2.9 |
| c1cc(N2CCOCC2)ccc1Cc1ccc(N2CCOCC2)cc1 | -4.1 |
| Nc1nc(N)c(N2CCN(Cc3ccccc3)CC2)c(Cl)n1 | 33.1 |
| C=Cn1c2ccccc2c2ccccc21 | 26.9 |
| CC(C)[C@@H]1CC[C@@H](C)C[C@H]1OC(=O)c1c2n(c3ccccc13)C[C@H]1OC(C)(C)O[C@@H]21 | 7.4 |
| CC1(C)CO/C(=C/C(=O)c2ccccc2)N1C(=O)c1ccccc1 | -6.15 |
| Nc1nc(N)c2c(n1)NCN(OCOc1ccc(Cl)cc1)C2 | -4.7 |
| CCC(C(=O)O)C(=O)O.[NH-]CC1CCCC[N-]1.[Pt+2] | 2.55 |
| CC1=NN(C(=O)c2ccccc2O)C(=O)/C1=C/c1cccc([N+](=O)[O-])c1 | 37.1 |
